HP1b chromo inh: HP1-beta chromodomain-methylated histone interaction inhibition; 390,000 tested, 0.56% active; AlphaScreen HP1-beta / biotin-H3K9me3 peptide binding; Potency, µM (doses to about 114 µM), for the others: at the highest dose activity change, negative = inhibition, hits mostly inhibitors; P83916; further: potency means the concentration at half of the fitted maximal effect; nearly all actives have a fitted effect of over 70% in size
Target sequence (P83916 whole entry, looked up): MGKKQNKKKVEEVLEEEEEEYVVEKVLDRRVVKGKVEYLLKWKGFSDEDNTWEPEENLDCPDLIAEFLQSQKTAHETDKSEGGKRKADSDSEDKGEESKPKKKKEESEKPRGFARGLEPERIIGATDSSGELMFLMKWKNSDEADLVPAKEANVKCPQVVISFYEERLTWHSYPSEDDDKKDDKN
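Compound inhibition of the preformed complex between 50 nM HP1-beta and 50 nM biotinylated H3K9me3 peptide was read by AlphaScreen. Buffer was PBS pH 7.4 with 0.01% Tween-20. Incubations ran 30 min at room temperature, with 10 ug/mL donor/acceptor beads.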
G9a inh: blocks human histone lysine methyltransferase G9a; Q96KQ7; G9a H3K9 monomethylation, AlphaScreen, 2 h; Potency, µM (top dose mostly 102 µM), for inactives: at the top dose activity, negative = inhibition, hits mostly inhibitors; 350,000 tested, 8.8% active; further: potency means the concentration at half of the fitted maximal effect; on the % scale 0 is the no-effect control and ±100 the full control effect; nearly all actives have a fitted effect of over 75% in size
Target sequence (Q96KQ7 913-1193 limits assumed): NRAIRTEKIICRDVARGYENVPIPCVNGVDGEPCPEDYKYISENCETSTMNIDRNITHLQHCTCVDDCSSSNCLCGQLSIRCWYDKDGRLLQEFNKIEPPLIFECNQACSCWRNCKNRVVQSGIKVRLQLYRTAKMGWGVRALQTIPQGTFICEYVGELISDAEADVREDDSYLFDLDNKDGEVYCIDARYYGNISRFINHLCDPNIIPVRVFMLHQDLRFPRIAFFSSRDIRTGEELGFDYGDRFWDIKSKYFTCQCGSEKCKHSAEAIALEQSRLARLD
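Signal arises when biotinylated H3K9 peptide, once monomethylated, bridges streptavidin donor and antibody-captured acceptor beads. Enzyme at 20 nM was preincubated 15 min with test compounds; peptide 500 nM and SAM 20 uM then reacted for 2 h.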
PI5P4K alpha inh: PI5P4K alpha (human) kinase inhibition; PI5P4Kalpha enzyme, ADP-Glo luminescence, 60 min; hits give low values; AID 652105; max response, %; 330,000 tested, 1.2% active; P48426; active means max response of -50% or lower; inconclusive means between -30% and -50%; inactive means -30% or higher; further: value at the top dose of about 77 µM; on the % scale 0 is the no-effect control and ±100 the full control effect
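ADP-Glo luminescence end-point read after a 60 min room-temperature kinase reaction of PI5P4Kalpha plus substrate, initiated with ATP at 5 microM final. Buffer: 0.038 M HEPES pH 7.4, EGTA, 0.1% CHAPS, 5% DMSO.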
JMJD2A Tudor: JMJD2A Tudor domain (human) inhibition; O75164; Potency, µM (titrated, usually from 114 µM), inactives show at the highest dose activity change, negative = inhibition, hits mostly inhibitors; AID 504339; 390,000 tested, 4.4% active; AlphaScreen JMJD2A-Tudor / H3K4me3 peptide binding; further: potency means the concentration at half of the fitted maximal effect; on the % scale 0 is the no-effect control and ±100 the full control effect; nearly all actives have a fitted effect of over 50% in size
PLK1 PBD block: blocks phosphopeptide binding to human PLK1 polo-box domain; P53350; Plk1 PBD binding of FITC phosphopeptide, fluorescence polarization; Potency, µM, inactives show max response, negative = inhibition, hits mostly inhibitors; 360,000 tested, 2.8% active; further: potency means the concentration at half of the fitted maximal effect; series mostly up to about 57 µM; on the % scale 0 is the no-effect control and ±100 the full control effect; nearly all actives have a fitted effect of over 65% in size
BAZ2B block: BAZ2B (human) inhibition; Q9UIF8; AlphaScreen BAZ2B-H3K14Ac peptide displacement; Potency, µM (top dose mostly 114 µM), without a hit: top-dose activity change, negative = inhibition, usual class: inhibitors; 360,000 tested, 4.4% active; further: potency means the concentration at half of the fitted maximal effect; on the % scale 0 is the no-effect control and ±100 the full control effect; nearly all actives have a fitted effect of over 60% in size
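Compounds, titrated to a top concentration of 110 uM, were incubated 30 min at room temperature with preformed BAZ2B/acetyl-K14 H3 peptide complex (50 nM each). Proximity signal was measured by AlphaScreen after 20 min with beads.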
* = called active by the depositor; ? = inconclusive; / = not tested or not shown; [ ] = dose if it differs, or a comment. A selection: hits, their analogues and other compounds. The true share with any hit is near 12%. Unless noted, the call rests on the fitted dose curve; in most records, active means well fitted curve in the direction sought with a large enough effect; inconclusive means small, poorly fitted or top-dose-only effect, or another doubt; inactive means no such curve, though single readings can be large; an effect the other way counts as inactive or inconclusive.

SMILES	HP1b chromo inh	G9a inh	PI5P4K alpha inh	JMJD2A Tudor	PLK1 PBD block	BAZ2B block
COc1ccc(S(=O)(=O)NCCc2sc(-c3cccnc3)nc2C)c(F)c1	26.4%[57 µM]	-0.2%[59 µM]	/	-0.6%	/	0.4%
Cc1cccc(N2CCN(C(=O)CCS(=O)(=O)c3ccc4c(c3)NC(=O)CO4)CC2)c1C	-6.8%	-8.6%	-17.9	?	11.9µM*	-25.0%
O=C(N/N=C/c1ccccc1)c1ccco1	17.9%	-2.9%	3.9	9.7%	4.3%	-2.9%
CC(C)C(O)(C#CCN1CCCC1)c1ccccc1 (stereo not drawn)	32.6%	25.1µM*	-4.2	-14.1%	-1.9%	?
CCOC(=O)C1CCN(S(=O)(=O)c2ccc(-c3cc(C(F)(F)F)n(C)n3)s2)CC1	44.9%	/	0.4	1.0%	-18.7%	9.8%
CC(=O)C[C@@H]1SC[C@H](c2ccccc2)N1S(=O)(=O)c1ccc(C)cc1	/	/	6.6	/	-17.1%	/
Cc1ccc(S(=O)(=O)NC(CC(N)=O)C(=O)O)cc1 (stereo not drawn)	14.2%	15.8µM*	-5.5	?	1.3%	4.5%
CN(C)C(=O)c1ccc(NC(=O)Cn2nc(-c3ccccc3)c3ccccc3c2=O)cc1	26.7%	7.1%[59 µM]	/	4.5%	/	5.0%
CCCCn1c(N)c(N(Cc2ccccc2OC)C(=O)CCSC)c(=O)[nH]c1=O	26.3%	/	7.2	-3.7%	-1.7%	-13.5%
COc1ccc(-c2ccc3c(N)c(C(=O)Nc4cccc(C)c4)sc3n2)cc1	47.4%	-20.0%[59 µM]	/	-4.2%	/	3.2%
Cc1ccc(S(=O)(=O)NN2C(=O)/C(=C/c3ccc(C(=O)O)cc3)SC2=S)cc1	16.8%	-5.2%	-57.0*	?	-8.4%	-31.9%
C#CCSc1nnc(-c2cccc3ccccc23)o1	117.4%	/	/	76.2%	-7.8%	/
CN(Cc1c(F)cccc1Cl)C(=O)CCc1c[nH]c2ccccc12	-17.3%	?	-1.6	?	1.3%	70.8µM*
CCN(CC)CCNC(=O)c1ccc(NC(=O)c2ccc(C(=O)c3ccccc3)cc2)cc1	6.6%	7.08µM*	7.7	-15.3%	2.7%	-16.8%
Brc1ccc2ncnc(Nc3ccc(N4CCOCC4)cc3)c2c1	-31.5%	-43.9%[12.7 µM]	-17.6	?	-4.5%	44.7µM*
CCCc1nn2c(=O)cc(COc3ccc(NC(=O)c4ccco4)cc3)nc2s1	15.2%	26.0%	2.3	?	21.2µM*	3.7%
Cc1csc(NC(=O)C(Cc2ccccc2)n2cccc2)n1 (stereo not drawn)	-21.2%	44.7µM*	-2.1	?	-11.1%	?
Cc1nnc(NC(=O)CSc2nnc(-c3ccoc3C)n2CC(C)C)s1	-6.5%	26.0%[12.7 µM]	-17.4	50.1µM*	26.7µM*	62.6%
Oc1cccc(/C=N/Nc2cc(N3CCCC3)nc(N3CCCC3)n2)c1	?	-9.0%[59 µM]	-24.6	56.2µM*	3.8%	44.7µM*
COc1ccc(S(=O)(=O)NCc2ccccn2)cc1NC(=O)c1ccc(Cl)cc1	-23.6%	-3.0%	-12.8	3.55µM*	-5.7%	-7.2%
O=Cc1ccc(C(=O)OCC(=O)NC(=O)Nc2ccccc2F)cc1	14.0%	/	-56.6*	-15.2%	4.9%	/
C=CCOc1ccc(C(c2c(O)nc(SC)[nH]c2=O)c2c(O)nc(SC)[nH]c2=O)cc1	10.5%	/	-26.4	-3.5%	11.9µM*	/
O=C(Nc1ccccc1C(=O)O)c1cccc(NC(=O)c2ccccc2Br)c1	38.5%	-1.0%	?	-12.3%	-15.8%	3.8%
COc1ccc(C2C=CC(=O)CC2)c(OC)c1 (stereo not drawn)	/	/	-0.6	/	-2.1%	/
CCCCCn1c(=O)c2ccccc2n2c(CCl)nnc12	36.4%	4.4%	5.4	-3.1%	-2.9%	-14.2%
C/C=C/c1ccc(OCCCNC2CCCC2)c(OC)c1	?	?	-0.8	7.94µM*	-1.8%	?
CCCCn1c(N)c(N(Cc2ccccc2OC)C(=O)CSCC(=O)Nc2cccc(C)c2)c(=O)[nH]c1=O	-16.7%[57 µM]	0.0%	?	?	29.9µM*	-10.8%
Cc1nc2c3ccccc3nc(NNC(=O)CCC(=O)N3CCC(C)CC3)n2n1	5.4%[57 µM]	79.4µM*	2.1	-21.4%	-0.9%	-20.8%
CN(C)C(=O)CCc1ccc2c3c([nH]c2c1)[C@]1(CCc2ccccc2)[C@@H](C(=O)N2CCCCC2)C[C@H](CC(=O)NCc2cccc(C(F)(F)F)c2)C(=O)N1CC3	34.7%	/	?	?	26.7µM*	/

High-throughput results as filed in PubChem BioAssay.
